Measured values as given in PubChem BioAssay AID1159580 (chemical genetic matrix, 2015).
Among all 5,500 compounds or so, about 2,000 (36%) were called active. Inconclusive results (about 18%) are left out. Rule as the data show it: active = normalized growth mostly below about 0.91 (no sharp cut-off); inconclusive = no clear call, values can overlap the other calls; inactive = mostly above about 0.92. The list shows a part of the results.

Assay: chemical genetic growth profiling, strain panel (AID 1159580);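 also: tested at 20 µM; growth read once vehicle control cultures reached saturation at 30 °C; 1 = growth at the plate median or of vehicle wells; lower values mean less growth of the strain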
Conditions: growth OD
[1] = S. cerevisiae deletion strains, locus YDL101C, strain DUN1, stronger effect = lower value
[2] = S. cerevisiae deletion strains, locus YHR030C, strain SLT2, stronger effect = lower value

Measured: normalized growth

N=C(N)SCc1nc(-c2ccc(Cl)cc2)no1
inactive: S. cerevisiae deletion strains, locus YAR019C, strain CDC15, stronger effect = lower value 0.979 | S. cerevisiae deletion strains, locus YBL105C, strain PKC1, stronger effect = lower value 0.985 | S. cerevisiae deletion strains, locus YBR135W, strain CKS1, stronger effect = lower value 0.981 | S. cerevisiae deletion strains, locus YBR136W, strain MEC1, stronger effect = lower value 0.984 | S. cerevisiae deletion strains, locus YBR160W, strain CDC28, stronger effect = lower value 0.984 | S. cerevisiae deletion strains, locus YDL017W, strain CDC7, stronger effect = lower value 0.977 | S. cerevisiae deletion strains, locus YDL028C, strain MPS1, stronger effect = lower value 0.977 | [1] 0.99 | S. cerevisiae deletion strains, locus YDL108W, strain KIN28, stronger effect = lower value 0.976 | S. cerevisiae deletion strains, locus YDL132W, strain cdc53, stronger effect = lower value 0.99 | S. cerevisiae deletion strains, locus YDL214C, strain PRR2, stronger effect = lower value 0.975 | S. cerevisiae deletion strains, locus YDR052C, strain DBF4, stronger effect = lower value 0.99 | S. cerevisiae deletion strains, locus YDR054C, strain cdc34, stronger effect = lower value 0.978 | S. cerevisiae deletion strains, locus YDR226W, strain ADK1, stronger effect = lower value 0.978 | S. cerevisiae deletion strains, locus YDR477W, strain SNF1, stronger effect = lower value 0.977 | S. cerevisiae deletion strains, locus YER123W, strain YCK3, stronger effect = lower value 0.989 | S. cerevisiae deletion strains, locus YER133W, strain GLC7, stronger effect = lower value 0.986 | S. cerevisiae deletion strains, locus YFL009W, strain cdc4, stronger effect = lower value 0.983 | S. cerevisiae deletion strains, locus YFL029C, strain CAK1, stronger effect = lower value 0.978 | S. cerevisiae deletion strains, locus YFR003C, strain YPI1, stronger effect = lower value 0.982 | S. cerevisiae deletion strains, locus YFR019W, strain FAB1, stronger effect = lower value 0.973 | S. cerevisiae deletion strains, locus YFR028C, strain CDC14, stronger effect = lower value 0.986 | S. cerevisiae deletion strains, locus YGR040W, strain KSS1, stronger effect = lower value 0.98 | S. cerevisiae deletion strains, locus YGR052W, strain FMP48, stronger effect = lower value 1.03 | S. cerevisiae deletion strains, locus YGR092W, strain DBF2, stronger effect = lower value 0.987 | [2] 0.949 | S. cerevisiae deletion strains, locus YHR079C, strain IRE1, stronger effect = lower value 0.96 | S. cerevisiae deletion strains, locus YHR082C, strain KSP1, stronger effect = lower value 1.06 | S. cerevisiae deletion strains, locus YHR205W, strain SCH9, stronger effect = lower value 0.828 | S. cerevisiae deletion strains, locus YIL147C, strain SLN1, stronger effect = lower value 0.985 | S. cerevisiae deletion strains, locus YJL095W, strain BCK1, stronger effect = lower value 1.01 | S. cerevisiae deletion strains, locus YJL128C, strain PBS2, stronger effect = lower value 0.929 | S. cerevisiae deletion strains, locus YJL157C, strain FAR1, stronger effect = lower value 0.974 | S. cerevisiae deletion strains, locus YJR016C, strain ILV3, stronger effect = lower value 0.987 | S. cerevisiae deletion strains, locus YJR066W, strain TOR1 (second series), stronger effect = lower value 0.981 | S. cerevisiae deletion strains, locus YJR066W, strain TOR1, stronger effect = lower value 1.11 | S. cerevisiae deletion strains, locus YKL048C, strain ELM1, stronger effect = lower value 0.982 | S. cerevisiae deletion strains, locus YKL067W, strain YNK1, stronger effect = lower value 0.984 | S. cerevisiae deletion strains, locus YKL101W, strain HSL1, stronger effect = lower value 0.992 | S. cerevisiae deletion strains, locus YKL193C, strain SDS22, stronger effect = lower value 0.985 | S. cerevisiae deletion strains, locus YKL203C, strain TOR2, stronger effect = lower value 1.05 | S. cerevisiae deletion strains, locus YLR113W, strain HOG1, stronger effect = lower value 0.989 | S. cerevisiae deletion strains, locus YLR133W, strain CKI1, stronger effect = lower value 0.98 | S. cerevisiae deletion strains, locus YLR403W, strain SFP1, stronger effect = lower value 0.911 | S. cerevisiae deletion strains, locus YML070W, strain DAK1, stronger effect = lower value 0.996 | S. cerevisiae deletion strains, locus YMR001C, strain CDC5, stronger effect = lower value 0.981 | S. cerevisiae deletion strains, locus YMR205C, strain PFK2 (second series), stronger effect = lower value 0.981 | S. cerevisiae deletion strains, locus YMR277W, strain FCP1, stronger effect = lower value 0.985 | S. cerevisiae deletion strains, locus YNL006W, strain LST8, stronger effect = lower value 0.981 | S. cerevisiae deletion strains, locus YNL020C, strain ARK1, stronger effect = lower value 0.986 | S. cerevisiae deletion strains, locus YNL161W, strain CBK1, stronger effect = lower value 0.983 | S. cerevisiae deletion strains, locus YNL183C, strain NPR1, stronger effect = lower value 1.1 | S. cerevisiae deletion strains, locus YNL207W, strain RIO2, stronger effect = lower value 0.978 | S. cerevisiae deletion strains, locus YNL222W, strain SSU72, stronger effect = lower value 0.984 | S. cerevisiae deletion strains, locus YNL307C, strain MCK1 (second series), stronger effect = lower value 0.983 | S. cerevisiae deletion strains, locus YOL078W, strain AVO1, stronger effect = lower value 0.981 | S. cerevisiae deletion strains, locus YOL136C, strain PFK27, stronger effect = lower value 0.97 | S. cerevisiae deletion strains, locus YOR061W, strain CKA2, stronger effect = lower value 0.986 | S. cerevisiae deletion strains, locus YOR119C, strain RIO1, stronger effect = lower value 1.05 | S. cerevisiae deletion strains, locus YOR231W, strain MKK1, stronger effect = lower value 1.03 | S. cerevisiae deletion strains, locus YOR329C, strain SCD5, stronger effect = lower value 0.982 | S. cerevisiae deletion strains, locus YPL031C, strain PHO85, stronger effect = lower value 0.964 | S. cerevisiae deletion strains, locus YPL153C, strain RAD53, stronger effect = lower value 0.964 | S. cerevisiae deletion strains, locus YPL204W, strain HRR25, stronger effect = lower value 0.953 | S. cerevisiae deletion strains, locus YPL209C, strain IPL1, stronger effect = lower value 0.986 | S. cerevisiae deletion strains, locus YPL256C, strain CLN2, stronger effect = lower value 0.925 | S. cerevisiae deletion strains, locus YPR025C, strain CCL1, stronger effect = lower value 0.987 | S. cerevisiae deletion strains, locus YPR106W, strain ISR1, stronger effect = lower value 0.978 | S. cerevisiae deletion strains, locus YPR111W, strain DBF20, stronger effect = lower value 0.981 | S. cerevisiae deletion strains, strain NNK1, stronger effect = lower value 0.992 | S. cerevisiae deletion strains, strain TSCII, stronger effect = lower value 0.983

c1ccc(CSC2=NCCCN2)cc1
inactive: S. cerevisiae deletion strains, locus YAL013W, strain DEP1, stronger effect = lower value 1 | S. cerevisiae deletion strains, locus YBR229C, strain ROT2, stronger effect = lower value 0.993 | [1] 1.01 | S. cerevisiae deletion strains, locus YDR150W, strain NUM1, stronger effect = lower value 0.977 | S. cerevisiae deletion strains, locus YEL061C, strain CIN8, stronger effect = lower value 1.02 | S. cerevisiae deletion strains, locus YGR078C, strain PAC10, stronger effect = lower value 1.01 | S. cerevisiae deletion strains, locus YGR229C, strain SMI1, stronger effect = lower value 1 | [2] 1.03 | S. cerevisiae deletion strains, locus YHR087W, strain rtc3, stronger effect = lower value 1.01 | S. cerevisiae deletion strains, locus YJR043C, strain POL32, stronger effect = lower value 1.01 | S. cerevisiae deletion strains, locus YJR075W, strain HOC1, stronger effect = lower value 0.997 | S. cerevisiae deletion strains, locus YKL190W, strain CNB1, stronger effect = lower value 1 | S. cerevisiae deletion strains, locus YLR039C, strain RIC1, stronger effect = lower value 0.993 | S. cerevisiae deletion strains, locus YLR058C, strain SHM2 (second series), stronger effect = lower value 1.01 | S. cerevisiae deletion strains, locus YLR085C, strain ARP6, stronger effect = lower value 1.04 | S. cerevisiae deletion strains, locus YLR262C, strain YPT6, stronger effect = lower value 1.01 | S. cerevisiae deletion strains, locus YML094W, strain GIM5, stronger effect = lower value 1 | S. cerevisiae deletion strains, locus YMR219W, strain ESC1, stronger effect = lower value 1.01 | S. cerevisiae deletion strains, locus YMR307W, strain GAS1, stronger effect = lower value 1 | S. cerevisiae deletion strains, locus YNL128W, strain TEP1, stronger effect = lower value 1.02 | S. cerevisiae deletion strains, locus YNL153C, strain GIM3, stronger effect = lower value 0.996 | S. cerevisiae deletion strains, locus YNL298W, strain CLA4 (second series), stronger effect = lower value 1.05 | S. cerevisiae deletion strains, locus YNL322C, strain KRE1, stronger effect = lower value 1.01 | S. cerevisiae deletion strains, locus YNR030W, strain Alg12, stronger effect = lower value 1.02 | S. cerevisiae deletion strains, locus YOL006C, strain TOP1, stronger effect = lower value 1.04 | S. cerevisiae deletion strains, locus YPL055C, strain LGE1, stronger effect = lower value 0.984 | S. cerevisiae deletion strains, locus YPL241C, strain CIN2, stronger effect = lower value 1.01 | S. cerevisiae deletion strains, locus YPR135W, strain CTF4, stronger effect = lower value 1.08 | S. cerevisiae strains, strain wild type, stronger effect = lower value 1.01
